Sampled rows, rich in hits. Any-hit rate of the full collection: about 2.3%.
CHT PAM = allosterically activates the human high affinity choline transporter | Q9GZV3 | CHT-expressing cells, membrane potential dye, choline EC20; active compounds read high; LV-AA mutant CHT in HEK293 cells | B-score at 10 µM | 310,000 tested, 0.49% active | AID 488977;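 active means initial fluorescence not abnormally high and integrated response B-score, plate-corrected, over 3 SD above library mean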
Target sequence (Q9GZV3 whole entry, looked up): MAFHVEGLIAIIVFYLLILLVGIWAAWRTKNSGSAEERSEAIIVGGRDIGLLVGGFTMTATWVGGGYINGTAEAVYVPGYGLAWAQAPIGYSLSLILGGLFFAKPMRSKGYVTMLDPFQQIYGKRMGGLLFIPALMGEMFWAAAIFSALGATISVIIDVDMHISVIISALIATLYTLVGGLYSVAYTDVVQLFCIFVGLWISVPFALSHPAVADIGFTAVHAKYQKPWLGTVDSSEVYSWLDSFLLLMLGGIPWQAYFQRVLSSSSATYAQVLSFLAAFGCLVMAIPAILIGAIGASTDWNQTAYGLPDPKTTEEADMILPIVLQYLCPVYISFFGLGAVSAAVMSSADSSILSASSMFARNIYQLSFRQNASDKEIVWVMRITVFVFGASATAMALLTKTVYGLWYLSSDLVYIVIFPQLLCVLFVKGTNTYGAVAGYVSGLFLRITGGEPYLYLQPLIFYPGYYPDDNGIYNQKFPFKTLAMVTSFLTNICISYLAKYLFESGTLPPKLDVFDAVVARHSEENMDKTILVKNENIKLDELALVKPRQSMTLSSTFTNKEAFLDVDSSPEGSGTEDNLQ
CHT block = inhibits the human high affinity choline transporter; Q9GZV3; CHT-expressing cells, membrane potential dye, choline response; active compounds read low; B-score at 10 µM; 310,000 tested, 0.86% active; AID 488975;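 active means B-score over 3 SD under the library average, and starting fluorescence ratio not unusually high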;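 further: choline stimulus applied at its EC90 after an EC20 pre-addition; B-score computed on integrated fluorescence ratio after choline addition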
ANO1 block = inhibitors of mouse TMEM16A calcium-activated chloride channel | HEK293 TMEM16A/YFP iodide influx fluorescence, ionomycin | normalized B-score (activity score, 25-100; higher = stronger inhibition) at 10 µM | 310,000 tested, 1.2% active | AID 588511;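 active means ratio plate-corrected score three or more library SD toward inhibition, starting fluorescence score within five deviations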;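 further: score derived from kinetic fluorescence span divided by baseline fluorescence per well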
ANO1 activ = activators or potentiators of mouse TMEM16A chloride channel. Q8BHY3. HEK293 TMEM16A/YFP-H148Q/I152L, iodide quench fluorescence; active compounds read low. B-score at 10 µM. 340,000 tested, 0.3% active. AID 623877;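 active means fluorescence-ratio B-score plate-corrected deviation score at least 3 library SD below zero, with starting fluorescence score within 5 deviations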;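 further: channel opened by trigger with iodide after compound preincubation; score built on the fluorescence ratio of max minus min over baseline; more negative score means more quench and so TMEM16A activation or potentiation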
* = called active by the depositor; i = inactive; . = no result given.

SMILES	CHT PAM	CHT block	ANO1 block	ANO1 activ
Cc1cc(C)c2ccc(C)[n+]([O-])c2c1O	i	-19.7*	i	i
Cc1ccc(S(=O)(=O)N2CCC(=O)N(C(COCc3ccc(C(F)(F)F)cc3)Cc3ccccc3)CC2)cc1 (centres undefined)	i	i	i	-33.9*
O=C(Nc1nc2cc3c(cc2s1)OCCO3)c1cccc(N2C(=O)CCC2=O)c1	i	i	i	i
CCOC(=O)CCP(=O)(O)C(O)c1ccccc1 (centres undefined)	i	i	i	i
Clc1ccc(-c2nnc(SCc3nc(-c4ccccc4)no3)o2)cc1	i	i	i	-4.7*
O=C(NCc1cccc(Cl)c1)c1cc(COc2ccc3ncccc3c2)on1	i	i	100*	i
Cc1cc[n+](-c2[nH]c(=O)sc2/C=N/N=C(\[O-])c2ccccc2)cc1C	.	.	.	-5.63*
CC(C)(C)NC(=O)NC(=O)CN1CCN(c2ccccc2)CC1	i	i	i	i
OC1C(O)C(O)C(O)C(O)C1O (centres undefined)	i	i	i	i
Cc1ccc(N/C(CSC(N)=O)=N\S(=O)(=O)c2ccc(C)cc2)cc1	i	i	i	i
CCOC(=O)c1cnc(-n2nc(C)cc2C)nc1NC1CCCCC1	i	i	100*	i
COc1ccc2c(c1)cc1n2CCN2CCCN=C12	i	-6.23*	i	i
CCN(CCNC(=O)C1CCN(Cc2nc(-c3ccc(Cl)cc3)oc2C)CC1)c1ccccc1	i	i	100*	i
O=C(Cc1ccc(Cl)cc1Cl)Nc1ccncc1Cl	i	i	25*	i
O=C(N1CCN(Cc2ccc3c(c2)OCO3)CC1)C(Cl)(Cl)Cl	i	i	i	i
Cc1cccc(N2CCN(C(=O)CCn3c(=O)[nH]c4ccsc4c3=O)CC2C)c1 (centres undefined)	i	i	i	i
Cc1ccc(NC(=O)c2cccs2)cc1S(=O)(=O)Nc1cccc(Cl)c1	i	i	100*	i
CCCCCCCCN1[C@@H](CC(=O)OCC)c2cc(F)ccc2S1(=O)=O	i	i	25*	i
COCCNC(=O)c1cc2c(=O)n(C)c3ccccc3c2n1C	i	i	i	i
CNC(=O)CSc1nc2sccc2c(=O)n1-c1ccccc1	i	i	i	i
O=C(Nc1c(Cl)ccc2nsnc12)c1ccc([N+](=O)[O-])o1	i	i	i	i
O=C(C1CC(=O)N(C2CCCC2)C1)N1CCN(c2ccccc2F)CC1 (centres undefined)	i	i	i	i
COc1ccc(Cl)cc1NC(=S)NCCc1ccc(S(N)(=O)=O)cc1	i	i	i	-6.17*
COC(=O)CSc1nc2sc3c(c2c(=O)n1C1CCCCC1)CCN(C)C3	8.85*	i	i	.
NC(N)=Nc1ccc(C=C2C=Cc3ccccc32)cc1	.	.	.	i
SMILES	CHT PAM	CHT block	ANO1 block	ANO1 activ
COc1ccc(NC(=O)CC2C(=O)N(CCc3ccccc3)C(=S)N2Cc2cccnc2)cc1 (centres undefined)	i	i	25*	i
c1ccc(Nc2nc(-c3ccccc3)ns2)cc1	i	i	i	-8.95*
COc1ccc(NC(=O)c2[nH]c(C)c(C(C)=O)c2C)cc1	i	i	i	i
CC(C)S(=O)(=O)C1=NSC2=NC(=O)/C(=C\c3ccc(-c4cccc(C(=O)O)c4)o3)C(=N)N21	.	.	.	i
COc1ccc(S(=O)(=O)N2CCCCCC2)cc1C(=O)N(C)Cc1ccc(C(C)(C)C)cc1	i	i	25*	i
CC(=O)C(Cc1ccccc1)NC(=O)CN1CCN(Cc2ccccc2)CC1 (centres undefined)	i	i	i	i
Nc1ccccc1C(=O)NNC1=C(C(=O)C(F)(F)F)CCC1	i	i	i	i
Cc1ccn2c(NC(=O)C(C)(C)Oc3ccc(Cl)cc3)c(-c3cccs3)nc2c1	i	-7.94*	i	i
CC1CCN(C(=O)C2CCCN(c3ncnc4c3nc3n4CCCCC3)C2)CC1 (centres undefined)	i	i	i	i
O=C(NC1CCCCC1)C(c1ccccn1)N(C(=O)c1csnn1)c1ccccc1F (centres undefined)	i	i	i	i
CCOc1ccc(N(CC(=O)NCCc2ccccc2)S(=O)(=O)c2ccccc2)cc1	i	i	i	i
O=C(Nc1cccnc1)Nc1ccccn1	i	i	i	-6.4*
O=C(COC(=O)c1ccc(O)cc1O)Nc1ccc2c(c1)OCCO2	.	.	.	-27.8*
CC(Oc1ccc(Cl)cc1)C(=O)Nc1ccc(S(=O)(=O)Nc2nccs2)cc1 (centres undefined)	i	i	i	i
C=C1C[C@H]2[C@@H]3C=C(C)C4=CC(=O)CC[C@]4(C)[C@H]3CC[C@]2(C)[C@@]1(OC(C)=O)C(C)=O	i	i	100*	i
CN(c1ccccc1)S(=O)(=O)c1ccc(-c2ccccc2)cc1	i	i	25*	i
Cc1cccc2c(C(=O)N3CCN(C(=O)c4ccco4)CC3)cc(-c3cccc(Br)c3)nc12	i	i	100*	i
COCC(C)Nc1nc(C)c(C(C)=O)s1 (centres undefined)	i	i	i	i
C=CC(C)(C)c1c(O)c(CC=C(C)C)c(O)c2c(=O)c3ccc(O)c(O)c3oc12	i	i	100*	i
O=C(NN1C(=O)/C(=C/c2ccc(O)cc2)SC1=S)c1cccc(O)c1	i	-9.4*	i	i
O=C(Oc1ccc2c(=O)c(Oc3ccc4ccccc4c3)coc2c1)c1ccco1	i	i	i	-5.92*
NNc1ccc2c(C(F)(F)F)cc(C(F)(F)F)nc2n1	i	i	i	i

High-throughput results (PubChem)
